# Screening results (PubChem)
# Only some compounds are listed: those with a hit (about 19% of all), similar ones and a draw of the others.
# uPA generation = qHTS for Inhibitors of Cell Surface uPA Generation | cell surface uPA generation assay, qHTS | Potency, µM (highest dose often 38.3 µM), for inactives: at the highest dose activity change, negative = inhibition, hits mostly inhibitors | 330,000 tested, 0.31% active; active = well fitted inhibition curve with a large enough effect; inconclusive = small, poorly fitted or top-dose-only effect; inactive = no such curve, though single readings can be large or run the other way; tested in mouse RAW 264.7 cells; note: potency is the fitted concentration of half-maximal effect; nearly all actives have a fitted effect of over 55% in size
# DT40 TDP1 no CPT = qHTS for Inhibitors of human tyrosyl-DNA phosphodiesterase 1 (TDP1): qHTS in cells in absence of CPT; 420,000 tested, 15% active; DT40 Tdp1-/- hTDP1 cells, no CPT, ATP luminescence, 48 h; Potency, µM (top dose mostly 46.2 µM), for the others: top-dose activity change, negative = growth inhibition, hits mostly inhibitors; AID 686978, 2013; note: potency is the fitted concentration of half-maximal effect; nearly all actives have a fitted effect of over 55% in size
#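 Stably hTDP1-transfected Tdp1-null chicken DT40 cells were treated with library compounds minus camptothecin and grown for at least 48 hr at 37 °C, after which cellular ATP was quantified by luminescence.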
# HT1080NT lethal = qHTS for induction of synthetic lethality in tumor cells producing 2HG: qHTS for the HT-1080-NT fibrosarcoma cell line; AID 686970, 2013; HT-1080-NT fibrosarcoma viability, CellTiter-Glo ATP luminescence, 48 h; 360,000 tested, 1.6% active; Potency, µM (titrated, usually from 46.1 µM), without a hit: at the highest dose activity, negative = less viability, usual class: cytotoxic;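 note: NT is the 2HG producing partner of a matched IDH1 knockdown line; potency is the fitted concentration of half-maximal effect; 0% = DMSO-treated cells and -100% = media-only wells without cells; nearly all actives have a fitted effect of over 55% in size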
#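 Read-out is CellTiter-Glo luminescence after 10 minutes at room temperature, following 48 hours' compound treatment of HT-1080-NT cells (750 cells/well, RPMI, 5% FBS, 37 degrees C).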
# IL-1B inflam inh = qHTS for Inhibitors of Inflammasome Signaling: IL-1-beta AlphaLISA Primary Screen; THP-1 LPS/ATP IL-1B secretion, AlphaLISA, 16 h; active compounds read low; activity change, % at 57.5 µM; 360,000 tested, 4.7% active; AID 743279, 2014; in the data active = activity change below about -50%; inconclusive = mostly about -30% to -49%
#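 THP-1 cells pretreated 1 hr with compounds (up to 57.5 uM final), then stimulated with LPS (250 ng/mL final) plus ATP (1.25 mM final); secreted IL-1B measured by AlphaLISA after 16 hr, decreased signal indicating inhibition.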
# TDP1 cell CPT = qHTS for Inhibitors of human tyrosyl-DNA phosphodiesterase 1 (TDP1): qHTS in cells in presence of CPT | 420,000 tested, 12% active | AID 686979, 2013 | Potency, µM (series often up to 46.2 µM), without a hit: at the top dose activity change, negative = growth inhibition, usual class: inhibitors | chicken DT40 Tdp1-/-;hTDP1 cells + 20 nM CPT, ATP luminescence, 48 h; note: potency is the fitted concentration of half-maximal effect; nearly all actives have a fitted effect of over 55% in size
#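 Chicken DT40 Tdp1-/- cells stably complemented with human TDP1 were seeded at 400 cells/well in medium containing 20 nM camptothecin, exposed to pin-transferred compounds, and grown at 37 °C for at least 48 hr. Viability was read as ATP luminescence.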
# HT1080 IDH1KD tx = qHTS for induction of synthetic lethality in tumor cells producing 2HG: qHTS for the HT-1080-IDH1KD cell line | Potency, µM (titrated, usually from 46.1 µM), inactives show at the highest dose activity, negative = toxicity, actives largely listed as cytotoxic | HT-1080 IDH1 knockdown viability, ATP luminescence, 48 h | 360,000 tested, 2% active;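 note: potency is the fitted concentration of half-maximal effect; 0% = DMSO wells and -100% = cell-free medium wells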
#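 In this qHTS, HT-1080 cells depleted of IDH1 are exposed for 48 h at 37 °C to compound titrations. Toxicity is scored from CellTiter-Glo luminescence, with DMSO as full viability and medium alone as none.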
# Numbers without * were called inactive; ? = inconclusive; nt = no result shown; ! = repeats disagree; [ ] = dose if it differs, or a comment. Unless noted, calls come from the whole dose curve; as a rule, active = well fitted curve in the direction sought with a large enough effect; inconclusive = small, poorly fitted or top-dose-only effect, or another doubt; inactive = no such curve, though single readings can be large; an effect the other way counts as inactive or inconclusive. Unless noted, % is set by controls: 0 for no effect and ±100 for the full control effect.
SMILES,uPA generation,DT40 TDP1 no CPT,HT1080NT lethal,IL-1B inflam inh,TDP1 cell CPT,HT1080 IDH1KD tx
O=C(NCC(c1cccs1)N1CCOCC1)c1cc(-c2ccc(F)cc2)nc2ccccc12 (stereo not drawn),-4%,16µM*,-1%,-9,?,-6%
COC(=O)c1ccccc1NC(=O)c1ccc2c(c1)CCN2S(=O)(=O)c1ccc(Cl)cc1,nt,-9%,nt,nt,-17%,nt
CSc1ccccc1NC(=S)NC1CCCC1,9%,10%,8%,9,-4%,-1%
O=C(CCCN1C(=O)/C(=C\c2ccccc2)SC1=S)Nc1ccc(O)cc1,-2%,15µM*,23µM*,-105*,?,15µM*
CCCCCCCC(=O)Nc1cc(C(=O)NCCC)ccc1N1CCC2(CC1)CC(c1ccccc1)=NO2,11%,12µM*,2%,8,?,6%
O=S(Cc1ccccc1)CC(O)(c1ccc(Cl)cc1)c1ccc(Cl)cc1 (stereo not drawn),nt,?,?,-59*,?,?
CCN(CC)S(=O)(=O)c1ccc(N/N=C/c2ccc(O)cc2O)nc1,-12%,5.8µM*,?,82,4.6µM*,?
O=C(N/N=C/c1cc([N+](=O)[O-])ccc1O)C12CC3CC(CC(C3)C1)C2,-6%,23µM*,-11%,161,?,-16%
CCC(=O)NC(c1cc(Cl)c2ccccc2c1O)C(C)C (stereo not drawn),-20%,nt,nt,nt,nt,nt
CCOC(=O)C1(CC2CCCCO2)CCN(Cc2nc(C(C)C)cs2)CC1 (stereo not drawn),2%,?,-4%,?,16µM*,-22%
COc1cc(C(=O)OCCN2CCOCC2)cc(OC)c1OC,-5%,-6%,9%,15,-16%,11%
CCOC(=O)CSc1n[nH]c(NS(=O)(=O)c2ccccc2C(F)(F)F)n1,-9%,-5%,-3%,-77*,8%,2%
Cc1c(C)c2c(cc(C)c3c(-c4ccccc4)coc32)oc1=O,nt,1%,nt,nt,-1%,nt
Cc1cccc(C)c1OCc1cc(C(=O)NCC2CC2)no1,1%,12%,15%,-23,?,0%
O=S(O)CO,nt,1%,nt,nt,14%,nt
CCOC(=O)N1CCC(NC(=O)C2CCCN(Cc3nc(-c4cccc(Cl)c4)oc3C)C2)CC1 (stereo not drawn),-18%,0.73µM*,-1%,58,0.82µM*,-8%
COc1ccc(-n2c3c(cc(-c4nc(-c5ccc(Cl)cc5)cs4)c2=O)C(=O)CC(C)(C)C3)cc1Cl,nt,-6%,nt,nt,-12%,nt
CCc1ccc(NC(=O)CSc2nc(NS(=O)(=O)c3ccccc3)cc(=O)[nH]2)cc1,0%,16µM*,?,-55*,26µM*,?
COc1ccc(N=C2NC(=O)/C(=C/C=C/c3ccccc3)S2)cc1,-3%,?,-2%,-6,-2%,1%
Cc1cccc(OCc2n[nH]c(=S)n2-c2ccccc2)c1,-18%,8%,-5%,0,-2%,-5%
O=C(/C=C/c1ccco1)OCC(=O)c1ccc(OC(F)F)cc1,?,1%,1%,-15,-5%,2%
Cn1nnc2cc(NC(=O)Nc3ccccc3F)ccc21,nt,16µM*,-4%,?,?,-5%
Cc1ccc(CNC(=O)c2ccc(Cn3c(=O)c4ccccc4n(CC(=O)Nc4ccc(C)cc4)c3=O)cc2)cc1,nt,-23%,nt,nt,-26%,nt
COc1ccc(Nc2nc3c(S(=O)(=O)c4ccc(C)cc4)nnn3c3ccsc23)cc1Cl,nt,-6%,nt,nt,0%,nt
Cn1cccc1/C=N/n1c(-c2ccco2)n[nH]c1=S,2%,1%,2%,9,16%,3%
SMILES,uPA generation,DT40 TDP1 no CPT,HT1080NT lethal,IL-1B inflam inh,TDP1 cell CPT,HT1080 IDH1KD tx
NS(=O)(=O)c1ccc(CCNC(=O)CSc2nc3ccccc3c(=O)n2CC2CCCO2)cc1 (stereo not drawn),-4%,-23%,0%,-5,-20%,0%
CC[C@H]1NC(=O)[C@@H](NC(=O)c2ncccc2O)[C@@H](C)OC(=O)[C@H](c2ccccc2)NC(=O)[C@@H]2CC(=O)CCN2C(=O)[C@H](Cc2ccccc2)N(C)C(=O)[C@@H]2CCCN2C1=O,nt,-8%,nt,nt,11%,nt
CC(=O)Nc1cccc(-c2nc3ccccc3[nH]2)c1,0%,2%,18%,10,8%,12%
O=C(Nc1nc(-c2ccccn2)cs1)c1cccc(S(=O)(=O)N2CCOCC2)c1,10µM*,2.9µM*,-23%,119,4.1µM*,?
COc1ccc(OC)c(-c2cc(Cl)c3c(c2)CC(CNC(=O)C(C)N2CCOCC2)O3)c1 (stereo not drawn),nt,?,nt,nt,-1%[9.04 µM],nt
CN(C)/C=C/C(=O)c1ccc(Br)cc1,1%,-7%,12%,-30,43%,-1%
CCOC(=O)c1c2c3c(c(Cl)ccc3[nH]c1=O)C(=O)c1ccccc1-2,0%,?,2%,-85*,-16%,-1%
CCCCN1C(=O)C(CC(=O)NCCc2ccccn2)CC(C(=O)N(CC)CC)=C1C (stereo not drawn),nt,-19%,-7%,32,-2%,9%
O=C(N/N=C/c1cccnc1)c1cc(-c2ccccc2)nc2ccccc12,-2%,?,?,-6,?,-23%
CCOc1ccccc1NC(=O)c1ccc(F)c(S(=O)(=O)NCc2ccc3c(c2)OCO3)c1,nt,?,nt,nt,-34%,nt
CCCCN(CCCC)S(=O)(=O)c1ccc2oc(C(=O)NCc3ccccc3)c(C)c2c1,nt,15µM*,nt,nt,10µM*,nt
O=C(Nc1ccc2c(c1)N(C1CCCC1)C(=O)c1ccccc1S2)c1cccc(F)c1,nt,18µM*,nt,nt,?,nt
CCCN1CCN(c2ncnc3sc(C(=O)Nc4cccc(Cl)c4C)c(C)c23)CC1,nt,21µM*,nt,nt,?,nt
COc1cccc(C(=O)NC2CC3CCCC(C2)N3S(=O)(=O)c2ccccc2)c1 (stereo not drawn),4%,12µM*,-18%,1,13µM*,-2%
CCc1cccc(C)c1NC(=O)c1ccc2c(c1)CCN2S(=O)(=O)c1ccc(Cl)cc1,nt,9.2µM*,nt,nt,?,nt
